Experimental data from the supplement of paper PMC3545927.
The list shows a part of the results. How many sequences the whole screen found active is unknown.

Target: furin, P09958
Assay: furin cleavage Z-score vs untreated control; higher = more cleavage, active = 3.5 or more, inactive = 1 or less, 8 variable residues between constant flanks
In short: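 To give the cleavage Z-score, log read counts were set against furin-free reactions, lowess-adjusted and scaled by median absolute deviation. These counts came from PCR adapter-tagged, sequenced DNA released when purified furin cut 8-mer peptides fused to a cDNA oligonucleotide and held on magnetic beads by their N-terminus. Digests were 0.01 ml, 1:10 enzyme:substrate, in 50 mM HEPES pH 7.5 with CaCl2 and NaCl, for 7.5, 15 or 30 min.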

Chain of furin, P09958 (P09958 whole entry): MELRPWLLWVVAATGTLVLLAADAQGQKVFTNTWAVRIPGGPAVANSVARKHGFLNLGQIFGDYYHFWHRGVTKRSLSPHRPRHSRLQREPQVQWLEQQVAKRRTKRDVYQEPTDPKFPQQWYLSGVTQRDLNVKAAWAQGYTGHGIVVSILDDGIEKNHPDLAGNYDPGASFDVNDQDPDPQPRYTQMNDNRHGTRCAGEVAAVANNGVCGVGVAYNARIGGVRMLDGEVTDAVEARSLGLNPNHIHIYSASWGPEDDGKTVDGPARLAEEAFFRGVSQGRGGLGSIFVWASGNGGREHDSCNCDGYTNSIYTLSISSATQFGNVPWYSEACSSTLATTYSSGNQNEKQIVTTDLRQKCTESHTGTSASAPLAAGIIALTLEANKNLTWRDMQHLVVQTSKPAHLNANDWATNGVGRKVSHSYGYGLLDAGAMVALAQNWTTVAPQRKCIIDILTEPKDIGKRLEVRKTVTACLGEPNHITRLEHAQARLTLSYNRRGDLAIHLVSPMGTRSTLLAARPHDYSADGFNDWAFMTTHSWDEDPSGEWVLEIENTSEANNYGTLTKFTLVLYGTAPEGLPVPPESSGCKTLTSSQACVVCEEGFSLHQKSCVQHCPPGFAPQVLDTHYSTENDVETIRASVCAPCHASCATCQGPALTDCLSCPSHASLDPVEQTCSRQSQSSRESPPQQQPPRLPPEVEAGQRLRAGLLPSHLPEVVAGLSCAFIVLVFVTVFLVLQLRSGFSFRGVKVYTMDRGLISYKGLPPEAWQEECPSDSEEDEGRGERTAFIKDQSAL

Row | Sequence | furin cleavage Z-score (7.5 min) | furin cleavage Z-score (15 min) | furin cleavage Z-score (30 min)
1 | CAEVVISTWVAGNASASA [HC125] | 0.441 (inactive) | -0.457 (inactive) | -1.26 (inactive)
2 | CACGAEITGHAGNASASA [HC1176] | -2.29 (inactive) | -1.09 (inactive) | -4.52 (inactive)
3 | CAEVPCHAPSAGNASASA [HC2363] | 0.635 (inactive) | 1.02 | 0.728 (inactive)
4 | CAEVPCHRPWAGNASASA [HC2408] | -0.0166 (inactive) | 0.18 (inactive) | 0.457 (inactive)
5 | CARVARERRWAGNASASA [FS-292] | 7.91 (active) | 11.7 (active) | 9.72 (active)
6 | CARQGRVISVAGNASASA [FS-2168] | -2.08 (inactive) | -0.187 (inactive) | 0.163 (inactive)
7 | CARIERVIGAAGNASASA [FS-2212] | 0.267 (inactive) | -1.07 (inactive) | 0.338 (inactive)
8 | CARQGRIARVAGNASASA [FS-1608] | 4.13 (active) | 2.36 | 3.61 (active)
9 | CARPGRPARVAGNASASA [FS-1159] | -0.325 (inactive) | -0.113 (inactive) | -0.65 (inactive)
10 | CARIERVARVAGNASASA [FS-187] | 2.36 | 1.28 | 4.15 (active)
11 | CAFCTTPCSGAGNASASA [HC1947] | 1.42 | -0.358 (inactive) | -1.43 (inactive)
12 | CATGMTTDNLAGNASASA [HC1212] | -0.509 (inactive) | 1.51 | -0.989 (inactive)
13 | CAHLNSTALNAGNASASA [HC371] | 1.65 | 0.509 (inactive) | 0.52 (inactive)
14 | CAVEPVVFSQAGNASASA [HC646] | -0.426 (inactive) | 0.0995 (inactive) | -0.8 (inactive)
15 | CASMPCSAHLAGNASASA [HC2486] | -0.177 (inactive) | 1.03 | -0.00604 (inactive)
16 | CAQEECSQHLAGNASASA [HC1682] | -0.746 (inactive) | 0.819 (inactive) | 1.15
17 | CARQVRCVGNAGNASASA [FS-3045] | 3.15 | 3.4 | 5.33 (active)
18 | CACVIGGAGNAGNASASA [HC445] | -1.36 (inactive) | -2.02 (inactive) | -1.24 (inactive)
19 | CARQVRGVTQAGNASASA [FS-2447] | -1.36 (inactive) | 0.0563 (inactive) | 0.556 (inactive)
20 | CARKIRVNGTAGNASASA [FS-2422] | -0.334 (inactive) | 0.321 (inactive) | -1.68 (inactive)
21 | CARQARRVGGAGNASASA [FS-1766] | -0.614 (inactive) | -0.316 (inactive) | -0.000733 (inactive)
22 | CARKIRTVGNAGNASASA [FS-1726] | 5.44 (active) | 7.79 (active) | 7.77 (active)
23 | CASGFVSLLAAGNASASA [HC359] | 0.181 (inactive) | 0.268 (inactive) | 0.641 (inactive)
24 | CAVFTDNSSPAGNASASA [HC765] | -0.215 (inactive) | -0.103 (inactive) | 0.299 (inactive)
25 | CAEPLDLPPIAGNASASA [HC1598] | 0.806 (inactive) | 1.44 | 0.441 (inactive)

Row | Sequence | furin cleavage Z-score (7.5 min) | furin cleavage Z-score (15 min) | furin cleavage Z-score (30 min)
26 | CAVPSTEDLVAGNASASA [HC1097] | -2.52 (inactive) | -0.505 (inactive) | 0.561 (inactive)
27 | CARVRRRSVQAGNASASA [FS-3175] | 0.273 (inactive) | 0.235 (inactive) | 0.754 (inactive)
28 | CARVRRANTFAGNASASA [FS-2622] | 3.44 | 5.83 (active) | 5.99 (active)
29 | CARVRRLVRHAGNASASA [FS-3240] | 12.5 (active) | 11.6 (active) | 9.85 (active)
30 | CAAVRRLVGNAGNASASA [FS-1667] | -1.38 (inactive) | -1.34 (inactive) | -1.08 (inactive)
31 | CARVRRAVRIAGNASASA [FS-2107] | 2.88 | 2.85 | 5.12 (active)
32 | CAASRQAEVIAGNASASA [HC1030] | -0.216 (inactive) | -0.538 (inactive) | -1.56 (inactive)
33 | CARVMRWNSKAGNASASA [FS-3120] | -0.31 (inactive) | 0.804 (inactive) | 2.88
34 | CARVRRAWVIAGNASASA [FS-3124] | 1.98 | 4.98 (active) | 7.77 (active)
35 | CAYQATVCARAGNASASA [HC955] | 1.06 | 0.432 (inactive) | -1.24 (inactive)
36 | CAYFVRVQGLAGNASASA [HC616] | 0.749 (inactive) | 0.0281 (inactive) | 0.654 (inactive)
37 | CALSTGLIHLAGNASASA [HC503] | 1.35 | 0.833 (inactive) | 1.12
38 | CAAAQGYKVLAGNASASA [HC783] | 0.259 (inactive) | 0.477 (inactive) | -0.5 (inactive)
39 | CADPDLSDGSAGNASASA [HC1359] | -1.03 (inactive) | -0.792 (inactive) | -0.78 (inactive)
40 | CAVVCCSMSGAGNASASA [HC2096] | -0.582 (inactive) | -1.33 (inactive) | -0.463 (inactive)
41 | CARHRRAAGGAGNASASA [FS-2144] | 5.47 (active) | 4.69 (active) | 5.6 (active)
42 | CARIRRNAKGAGNASASA [FS-1723] | 9.77 (active) | 9.21 (active) | 7.23 (active)
43 | CARQRRAAGGAGNASASA [FS-2588] | 4.04 (active) | 2.03 | 3.5 (active)
44 | CARQRRPHGGAGNASASA [FS-2765] | -0.899 (inactive) | -0.697 (inactive) | -0.913 (inactive)
45 | CARPLRDAGGAGNASASA [FS-2357] | 0.0621 (inactive) | -0.105 (inactive) | -0.644 (inactive)
46 | CARQRRAAKGAGNASASA [FS-3230] | 5.82 (active) | 8.24 (active) | 7.16 (active)
47 | CARILRSAWGAGNASASA [FS-2684] | -1.8 (inactive) | 0.635 (inactive) | 0.838 (inactive)
48 | CARQKKTTGGAGNASASA [FS-3034] | -1.15 (inactive) | -0.895 (inactive) | -0.562 (inactive)
49 | CARLRRFQKGAGNASASA [FS-2714] | -0.592 (inactive) | -0.736 (inactive) | -0.569 (inactive)
50 | CARHRRIHSGAGNASASA [FS-2945] | -0.899 (inactive) | -0.653 (inactive) | -0.511 (inactive)
